What was measured:
Assay in all cases: universal protein binding microarray (PBM); transcription factors of Arabidopsis thaliana; high values mean tight binding
GST-ANAC092(1-176) = target: T1, GST-ANAC092(1-176) (Arabidopsis thaliana, UniProt Q9FKA0 1-176); details: protein: recombinant; tags: GST; chain copies: 2; dsDNA, one strand shown
T1 sequence: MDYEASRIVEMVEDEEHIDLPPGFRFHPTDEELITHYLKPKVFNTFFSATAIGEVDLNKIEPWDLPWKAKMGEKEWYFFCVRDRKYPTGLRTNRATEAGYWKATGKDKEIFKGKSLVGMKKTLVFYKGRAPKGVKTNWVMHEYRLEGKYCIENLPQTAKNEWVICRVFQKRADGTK
Procedure, shortened: (§1)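 GST-tagged NAC-domain, full-length or DNA-binding-domain proteins were induced in cells, with zinc acetate added for zinc-finger proteins. They were purified on glutathione–Sepharose 4B and quantified by A280 or anti-GST western blot. Each was applied at 200 to 500 nM final, in duplicate, to custom all-10-mer Agilent 4 × 180K arrays made double-stranded by primer extension, with gapped and ungapped 8-mers scored. Binding is the normalised enrichment score (E-score).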

GST-ANAC055(1-171) = target: T2, GST-ANAC055(1-171) (Arabidopsis thaliana, UniProt Q9LDY8 1-171); details: protein: recombinant; tags: GST; chain copies: 2; dsDNA, one strand shown
T2 sequence: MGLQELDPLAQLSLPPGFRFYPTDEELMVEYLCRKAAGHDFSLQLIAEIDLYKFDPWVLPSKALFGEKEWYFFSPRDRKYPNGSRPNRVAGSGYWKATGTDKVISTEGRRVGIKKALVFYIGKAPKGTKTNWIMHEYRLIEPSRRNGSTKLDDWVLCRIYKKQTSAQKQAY
Procedure, shortened: as §1

GST-ATAF1 NAC domain = target: T3, GST-ATAF1 NAC domain (Arabidopsis thaliana, UniProt Q39013 7-158); details: protein: recombinant; tags: GST; chain copies: 2; dsDNA, one strand shown
T3 sequence: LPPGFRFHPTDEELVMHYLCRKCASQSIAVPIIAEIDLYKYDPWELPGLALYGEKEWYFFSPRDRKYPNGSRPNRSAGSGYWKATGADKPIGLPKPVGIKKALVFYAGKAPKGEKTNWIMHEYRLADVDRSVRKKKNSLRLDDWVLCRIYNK
Procedure, shortened: as §1

[1] = target: T4, GST-ANAC092(1-285) full length (Arabidopsis thaliana, UniProt Q9FKA0 1-285); details: protein: recombinant; tags: GST; chain copies: 2; dsDNA, one strand shown
T4 sequence: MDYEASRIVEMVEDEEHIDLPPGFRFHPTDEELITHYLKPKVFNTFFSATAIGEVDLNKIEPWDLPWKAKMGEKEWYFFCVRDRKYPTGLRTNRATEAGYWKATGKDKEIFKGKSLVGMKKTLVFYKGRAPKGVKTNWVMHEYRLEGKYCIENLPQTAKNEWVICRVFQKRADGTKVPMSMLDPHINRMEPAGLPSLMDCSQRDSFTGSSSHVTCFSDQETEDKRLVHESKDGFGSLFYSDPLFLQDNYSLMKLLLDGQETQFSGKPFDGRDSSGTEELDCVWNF
Procedure, shortened: as §1

GST-NAP(1-166) = target: T5, GST-NAP(1-166) (Arabidopsis thaliana, UniProt O49255 1-166); details: protein: recombinant; tags: GST; chain copies: 2; dsDNA, one strand shown
T5 sequence: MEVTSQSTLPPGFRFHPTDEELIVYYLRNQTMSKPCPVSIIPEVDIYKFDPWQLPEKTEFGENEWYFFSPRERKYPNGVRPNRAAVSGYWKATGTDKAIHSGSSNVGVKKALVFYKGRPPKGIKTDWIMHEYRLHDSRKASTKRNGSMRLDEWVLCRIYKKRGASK
Procedure, shortened: as §1

GST-NST2(1-184) = target: T6, GST-NST2(1-184) (Arabidopsis thaliana, UniProt Q9M274 1-184); details: protein: recombinant; tags: GST; chain copies: 2; dsDNA, one strand shown
T6 sequence: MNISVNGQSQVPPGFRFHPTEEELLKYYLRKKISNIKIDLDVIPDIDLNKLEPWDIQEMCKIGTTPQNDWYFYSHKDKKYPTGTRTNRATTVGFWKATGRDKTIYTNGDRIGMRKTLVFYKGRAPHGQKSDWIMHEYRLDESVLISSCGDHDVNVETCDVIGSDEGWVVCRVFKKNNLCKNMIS
Procedure, shortened: as §1

GST-SND1(1-203) = target: T7, GST-SND1(1-203) (Arabidopsis thaliana, UniProt Q9LPI7 1-203); details: protein: recombinant; tags: GST; chain copies: 2; dsDNA, one strand shown
T7 sequence: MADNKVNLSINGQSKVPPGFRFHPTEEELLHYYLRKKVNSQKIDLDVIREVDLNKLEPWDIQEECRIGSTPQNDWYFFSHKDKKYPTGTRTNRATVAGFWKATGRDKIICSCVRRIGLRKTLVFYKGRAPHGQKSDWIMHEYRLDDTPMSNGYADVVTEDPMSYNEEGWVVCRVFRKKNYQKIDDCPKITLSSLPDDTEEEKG
Procedure, shortened: as §1

GST-VND3 NAC domain = target: T8, GST-VND3 NAC domain (Arabidopsis thaliana, UniProt Q9FH59 12-162); details: protein: recombinant; tags: GST; chain copies: 2; dsDNA, one strand shown
T8 sequence: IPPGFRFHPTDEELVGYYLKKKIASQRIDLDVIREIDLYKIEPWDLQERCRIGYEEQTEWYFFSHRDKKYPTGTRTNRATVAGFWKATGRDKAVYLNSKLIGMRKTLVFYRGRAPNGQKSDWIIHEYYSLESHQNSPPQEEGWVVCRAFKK
Procedure, shortened: as §1

GST-VND7 NAC domain = target: T9, GST-VND7 NAC domain (Arabidopsis thaliana, UniProt Q9C8W9 9-158); details: protein: recombinant; tags: GST; chain copies: 2; dsDNA, one strand shown
T9 sequence: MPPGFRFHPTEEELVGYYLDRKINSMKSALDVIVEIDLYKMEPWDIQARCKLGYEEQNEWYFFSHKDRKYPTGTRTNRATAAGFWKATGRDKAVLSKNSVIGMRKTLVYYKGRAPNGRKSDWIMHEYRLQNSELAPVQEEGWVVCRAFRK
Procedure, shortened: as §1

GST-WRKY1(266-371) = GST-WRKY1(266-371) (Arabidopsis thaliana, UniProt Q9SI37 266-371); details: protein: recombinant; tags: GST; dsDNA, one strand shown
Chain of GST-WRKY1(266-371) (Q9SI37 266-371): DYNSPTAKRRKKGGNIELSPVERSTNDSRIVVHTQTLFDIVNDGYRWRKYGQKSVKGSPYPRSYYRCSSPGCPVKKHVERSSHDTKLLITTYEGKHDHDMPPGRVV
Procedure, shortened: as §1

GST-ANAC019 NAC domain = target: T10, GST-ANAC019 NAC domain (Arabidopsis thaliana, UniProt Q9C932 14-162); details: protein: recombinant; tags: GST; chain copies: 2; dsDNA, one strand shown
T10 sequence: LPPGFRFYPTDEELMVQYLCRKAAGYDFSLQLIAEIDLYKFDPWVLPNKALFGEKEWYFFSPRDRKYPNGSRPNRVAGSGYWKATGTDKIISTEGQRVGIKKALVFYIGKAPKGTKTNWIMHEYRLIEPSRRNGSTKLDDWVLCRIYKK
Procedure, shortened: as §1

GST-NTL8 NAC domain = target: T11, GST-NTL8 NAC domain (Arabidopsis thaliana, UniProt Q9XIN7 14-156); details: protein: recombinant; tags: GST; chain copies: 2; dsDNA, one strand shown
T11 sequence: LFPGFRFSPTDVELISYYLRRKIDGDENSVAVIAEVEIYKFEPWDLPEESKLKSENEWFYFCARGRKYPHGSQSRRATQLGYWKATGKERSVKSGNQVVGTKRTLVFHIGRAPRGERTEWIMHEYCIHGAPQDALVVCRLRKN
Procedure, shortened: as §1

GST-NTL6(1-168) = GST-NTL6(1-168) (Arabidopsis thaliana, UniProt Q9SCK6 1-168); details: protein: recombinant; tags: GST; chain copies: 2; dsDNA, one strand shown
Chain of GST-NTL6(1-168) (Q9SCK6 1-168): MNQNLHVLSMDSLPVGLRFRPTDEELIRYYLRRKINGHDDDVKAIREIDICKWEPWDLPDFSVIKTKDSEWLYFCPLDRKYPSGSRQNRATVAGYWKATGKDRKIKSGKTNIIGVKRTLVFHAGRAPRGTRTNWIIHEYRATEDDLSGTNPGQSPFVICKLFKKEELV
Procedure, shortened: as §1

| Sequence | binding signal (GST-ANAC092(1-176)) [E-score] | binding signal (GST-ANAC055(1-171)) [E-score] | binding signal (GST-ATAF1 NAC domain) [E-score] | binding signal [1] [E-score] | binding signal (GST-NAP(1-166)) [E-score] | binding signal (GST-NST2(1-184)) [E-score] | binding signal (GST-SND1(1-203)) [E-score] | binding signal (GST-VND3 NAC domain) [E-score] | binding signal (GST-VND7 NAC domain) [E-score] | binding signal (GST-WRKY1(266-371)) [E-score] | binding signal (GST-ANAC019 NAC domain) [E-score] | binding signal (GST-NTL8 NAC domain) [E-score] | binding signal (GST-NTL6(1-168)) [E-score] |
| --- | --- | --- | --- | --- | --- | --- | --- | --- | --- | --- | --- | --- | --- |
| ACGTTACA | 0.354 | 0.157 | 0.244 | 0.404 | 0.23 | 0.222 | 0.362 | 0.217 | 0.153 | – | – | – | – |
| GTACGCGA | 0.245 | 0.0563 | 0.234 | 0.4 | 0.188 | 0.129 | 0.288 | 0.11 | 0.133 | – | – | – | – |
| CAGTCAAC | 0.0753 | – | 0.084 | – | – | – | 0.0832 | 0.0605 | – | 0.491 | – | – | – |
| ACGCAAAC | 0.459 | 0.265 | 0.258 | 0.471 | 0.368 | 0.357 | 0.431 | 0.378 | 0.314 | – | 0.391 | 0.0692 | – |
| AGCACGCA | 0.435 | 0.281 | 0.31 | 0.453 | 0.282 | 0.222 | 0.343 | 0.301 | 0.216 | – | 0.333 | 0.0609 | – |
| ATGCGTAA | 0.319 | 0.108 | 0.115 | 0.356 | 0.175 | 0.243 | 0.436 | 0.217 | 0.188 | – | – | – | – |
| ATTTCTTA | – | 0.0799 | 0.19 | 0.185 | – | 0.126 | 0.225 | 0.0914 | 0.148 | – | – | – | 0.409 |
| GGTCAAAA | 0.0966 | 0.0727 | – | – | – | – | 0.123 | 0.0741 | – | 0.478 | – | 0.116 | 0.101 |
| GCACGCTA | 0.445 | 0.117 | – | 0.474 | – | 0.173 | 0.409 | 0.111 | 0.0845 | – | 0.207 | – | – |
| TTAAGGAA | 0.11 | 0.0521 | 0.0827 | 0.131 | – | 0.139 | 0.39 | 0.24 | – | 0.0668 | – | 0.293 | 0.48 |
| CCTTACCC | – | – | – | 0.0872 | – | – | 0.167 | 0.0668 | 0.0637 | – | – | 0.404 | 0.366 |
| AAGGTCAA | 0.138 | 0.106 | 0.146 | 0.0845 | – | 0.0822 | 0.144 | 0.101 | – | 0.484 | – | 0.0854 | 0.252 |
| AATACTTA | – | 0.162 | 0.254 | 0.104 | – | 0.0916 | 0.0985 | 0.187 | 0.0602 | – | 0.135 | 0.0845 | 0.405 |
| CTTTACGC | 0.294 | – | – | 0.302 | 0.081 | 0.193 | 0.408 | 0.0839 | 0.137 | – | 0.0905 | – | – |
| TCGGTCAA | 0.132 | 0.0819 | – | – | 0.097 | 0.0703 | 0.0612 | 0.0724 | – | 0.49 | – | – | 0.0645 |
| TTAAGAAA | 0.151 | 0.0935 | 0.195 | 0.227 | – | 0.142 | 0.367 | 0.0817 | – | 0.116 | – | 0.273 | 0.461 |

Source: PMC4081100, “A DNA-binding-site landscape and regulatory network analysis for NAC transcription factors in Arabidopsis thaliana”
